Out of some 4,400 compounds screened, about 3,700 (84%) were called active.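 Rule for the calls: active = inhibition above about 39% in either of two replicate wells at 20 µM (limit read from the data); inactive = the rest.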 So high a share suggests a set chosen from earlier hits. The list is a sample of the results.

By inhibition is commonly meant the change of the read-out against control, counted positive when it falls.

The assay can be described thus: tim23-1 mutant yeast growth inhibitors, confirmation, luminescence, single concentration (AID 463218).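 Note: temperature-sensitive tim23-1 mutant grown at 25 °C; 0% = DMSO wells with yeast and 100% = medium wells without yeast.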 The conditions noted are these: S. cerevisiae tim23-1 growth, BacTiter-Glo luminescence, 24 h; at 20 µM; hits give high values.
In the case of `CN(C(=O)CC(NC(=O)c1ccccc1)(c1ccccc1)c1ccccc1)c1ccccc1`, the inhibition is 44.1% (active).
Under `CCOc1cc(/C=C2\SC(N3CCCC(C)C3)=NC2=O)ccc1O` (configuration not stated) stands 43% (active).
The figure for `N#C/C(=C\c1cccnc1)C(=O)Nc1ccc(SC(F)F)cc1` is 65.7% (active).
`CSC(=S)N/N=C/c1c[nH]c2ccccc12`: the inhibition is 52.5% (active).
Consider `O=C(/C=C/c1ccc(Cl)c([N+](=O)[O-])c1)c1cccnc1`, for which the inhibition was 73.4% (active).
The figure for `S=C(NCCCc1ccccc1)Nc1ccc(Br)cc1` is 54.3% (active); for `O=c1c2ccccc2[nH]c(=S)n1CCN1CCC(=C(c2ccc(F)cc2)c2ccc(F)cc2)CC1` it is 41.8% (active).
On to `Oc1c(CN2CCN(c3ccc(F)cc3)CC2)cc(Cl)c2cccnc12`, for which the inhibition is 54.9% (active).
Take `CC(=O)Oc1ccc2c(c1)C(=O)c1ccccc1C2=O`: the inhibition is 68.2% (active).
In the case of `O=C(c1cc(-c2ccc(O)cc2)on1)N1CCCc2ccccc21`, the inhibition is 50.6% (active).
Consider `CCCC(=O)N1CCN(c2nnc(-c3ccc(C)cc3)c3ccccc23)CC1`, for which the inhibition is 16% (inactive).
The figure for `N#C/C(=C\c1ccccc1C(F)(F)F)C(=O)Nc1ccccc1F` is 71.7% (active); for `O=C(CC(O)(C(F)(F)F)C(F)(F)F)Nc1ccc(Cl)c(Cl)c1` it is 92.1% (active); for `Clc1ccc(C2CC(c3cccs3)n3ncnc3N2)cc1Cl` (configuration not stated) it is 40.9% (active).
The figure for `O=C(Oc1ccc([N+](=O)[O-])cc1)c1ccc2ccccc2n1` is 70.7% (active); for `O=C(NC(=S)NC1CCCCC1)c1ccc(Cl)cc1` it is 53.2% (active).
With `O=c1c2cc(Br)ccc2nc(-c2cccc(Cl)c2)n1O`, the inhibition is 60.2% (active).
For the compound `Cc1cc(C)nc(S/C=C/C(=O)c2ccccc2)n1`, the inhibition is 87.6% (active).
The figure for `O=C1CC(Sc2ncn[nH]2)C(=O)N1c1ccccc1` (configuration not stated) is 37.8% (inactive); for `Fc1ccccc1-c1cc2cc3c(cc2cn1)OCO3` it is 59% (active).
Regarding `O=C(/C=C/c1ccccc1)c1ccccc1O`, the inhibition was 62.4% (active).
The figure for `C[C@@H]1C(c2ccc(F)cc2)=NN(c2ccc(Br)cc2)[C@H]1C(=O)N1CCOC1=O` is 44.6% (active).
Under `CN(C)/N=C/c1cn(-c2ccccc2)nc1-c1cccnc1` stands 43% (active); under `O=[N+]([O-])c1ccc2c(c1)Nc1nc3ccccc3nc1N2`, 48.9% (active).
The figure for `CCCc1nc2c(c(=O)c3ccccc3n2C)c(=O)n1C1CCCCCC1` is 58.9% (active); for `COc1cc(/C=N/Nc2nc3ccccc3s2)ccc1O` it is 33.5% (inactive).
For the compound `COc1ccc(C(=O)O/N=C(\N)Cc2ccc(Cl)cc2Cl)cc1OC`, the inhibition was 52.8% (active).
Under `COc1ccc(C(=O)NC(=S)NC2CCCCC2)cc1` stands 59.2% (active); under `CCN1C(=O)/C(=C2\SC(N3CCCCC3)=NC2=O)c2ccccc21`, 41.5% (active).
For `CCC(C)c1ccc(NC(=O)COC(=O)C2CCCC2)cc1` (configuration not stated), the inhibition is 49.4% (active).
The figure for `O=C(/C=C/Sc1ncn[nH]1)c1ccc(Cl)cc1` is 20.5% (inactive); for `CCCCCCc1ccc(O)cc1O` it is 45.3% (active); for `O=C(N/N=C\c1cccc(Br)c1)c1ccccc1-n1cccc1` it is 50.8% (active).
`Cc1ccc(S(=O)(=O)NC2CCCCCC2)cc1`: the inhibition is 37% (active).
The figure for `Clc1ccc(Nc2ccc3ccccc3n2)cc1` is 43.8% (active).
With `Cc1ccc2cc3cc(C(=O)N4CCCCCC4)oc3nc2c1`, the inhibition was 56% (active).
The figure for `C=C1CCC(N(O)c2cc(C)on2)C(=C)CCC2C1CC2(C)C` (configuration not stated) is 44.8% (active); for `CCCNc1ncnc2sc(C)c(C)c12` it is 27.9% (inactive); for `COc1ccc2c(c1)C(NS(=O)(=O)OCC(Cl)(Cl)Cl)CCC2` (configuration not stated) it is 52.8% (active).
The figure for `Clc1ccc(Nc2nc(-c3cccs3)cs2)nc1` is 68.5% (active); for `O=C(Nc1nnc(SCc2c(Cl)cccc2Cl)s1)C1CCCO1` (configuration not stated) it is 49.7% (active); for `COc1ccc(CNC(=O)/C(C#N)=C/c2cccc(OC)c2OC)cc1` it is 76.6% (active).
With `O=C1Oc2ccccc2C(=O)/C1=C/c1ccccc1O`, the inhibition is 89% (active).
In the case of `CCOc1ccc(NC(=O)CCC(=O)N/N=C/c2ccc([N+](=O)[O-])s2)cc1`, the inhibition is 76.9% (active).
The figure for `CC(=O)Oc1ccc(N(C(C)=O)S(=O)(=O)c2ccc3ccccc3c2)cc1Br` is 52.9% (active); for `CC[C@]1(C(=O)OC)[C@H]2C(=O)N(Cc3ccccc3)C(=O)[C@H]2[C@H]2CN=C(SCc3ccc(Cl)cc3)N21` it is 31.4% (inactive); for `Cn1nc(C(F)(F)F)c2cc(NC(=O)OCC(C)(C)C)sc21` it is 41.3% (active).
The figure for `COc1ccc(/C(N)=N/OC(=O)CCCc2ccccc2)cc1` is 41.2% (active); for `O=C(COC(=O)c1ccc(O)cc1O)c1ccc2c(c1)OCCO2` it is 21% (inactive); for `Cc1ccc(C(=O)OC2=CC(=O)CC(C)(C)C2)cc1` it is 38% (active).
Under `COc1cc(Br)cc(/C=N/c2ncn[nH]2)c1O` stands 85.5% (active); under `O=C(c1cc(-c2cccc(O)c2)on1)N1CCc2ccccc2C1`, 48.2% (active).
`O=C1[C@@H](c2ccccc2)[C@@H](c2ccccc2)N1c1cccnc1`: the inhibition was 71.3% (active).
On to `Cc1ccccc1NCC(=O)N/N=C\c1ccc([N+](=O)[O-])s1`, for which the inhibition is 79.3% (active).
Under `N/C(=N\OC(=O)c1cc(-c2ccccc2)nc2ccccc12)c1ccncc1` stands 80.8% (active); under `Cc1cccc(Oc2c([N+](=O)[O-])c(=O)n(C)c3ccccc23)c1`, 59.6% (active); under `COc1ccccc1-c1n[nH]c2c1[C@H](C)CC[C@H]2C(C)C`, 61.8% (active).
The figure for `CCc1ccc(C(=O)NC(=S)Nc2ccccc2N2CCOCC2)cc1` is 49.2% (active); for `Cc1cccc(NC(=S)Nc2ccc(Cl)c(Cl)c2)c1` it is 63.8% (active).
Under `CCN1/C(=C\c2ccc3ccccc3[n+]2CC)Sc2cc(C)ccc21` stands 64.8% (active); under `O=[N+]([O-])c1ccc(N=Cc2c(O)ccc3ccccc23)cc1`, 61.4% (active).
With `COc1ccc(C(=O)NCC(=O)N/N=C/c2ccc([N+](=O)[O-])o2)cc1OC`, the inhibition is 75.6% (active).
Under `COc1cc(/C=C2/C(=O)ON=C2C)ccc1OCc1ccccc1F` stands 55.5% (active); under `CCn1c2ccccc2c2cc(NC(=S)N3CCOCC3)ccc21`, 31.6% (inactive); under `COC(=O)c1c(NC(=O)COc2ccc(Cl)cc2Cl)sc2c1CC(C)(C)NC2(C)C`, 63.6% (active).
Under `COc1cc(/C=C2/C(=O)ON=C2C)ccc1OCc1cccc(F)c1` stands 53.9% (active); under `CC1(C)C=Cc2c(ccc3c2OC[C@@H](c2ccc(O)cc2O)C3)O1`, 29.5% (inactive); under `O=C(NCCc1ccc(F)cc1)c1ccc(S(=O)(=O)N2CCCCC2)cc1`, 56% (active).
With `Cc1ccc2nc(-c3ccc(NC(=O)c4cccnc4)cc3)oc2c1`, the inhibition is 42.7% (active).
The figure for `CCc1nnc(NS(=O)(=O)c2ccc(NC(=S)NC(=O)/C=C/c3cccs3)cc2)s1` is 25.8% (inactive); for `COc1ccc(-c2nc3cc(C)ccn3c2NC2CCCCC2)cc1SC1CCCCC1` it is 48.6% (active).
Under `COC(=O)N/N=C/c1ccc(-c2ccc(Cl)c(Cl)c2)o1` stands 43.3% (active); under `COc1ccc(NC(=O)Nc2cccc3cccnc23)cc1`, 42.3% (active).
The figure for `Cc1ccc(-c2nn(C(C)(C)C)c3ncnc(N)c23)cc1` is 65.7% (active); for `CC(C)NC(=O)/C(C#N)=C\c1ccc(N(C)C)c(Br)c1` it is 62.2% (active); for `C=CCNC(=O)c1ccc2c3n(nc2c1)-c1ccc(C)cc1CO3` it is 75.2% (active).
Turning to `O=[N+]([O-])c1ccccc1S(=O)(=O)Nc1cccc2cccnc12`, the inhibition is 59.1% (active).
Under `O=C(NCc1ccc2c(c1)OCO2)c1c(O)nc2sccn2c1=O` stands 66.3% (active); under `CC(=NCc1ccco1)C1=C(O)c2ccccc2C1=O`, 50.4% (active); under `O=C(Nc1nc(-c2ccco2)c(-c2ccco2)s1)c1ccco1`, 77.3% (active).
Under `O=C(N/N=C\c1cc(Br)c(Br)o1)C1COc2ccccc2O1` (configuration not stated) stands 31% (inactive); under `COc1cccc(C2Nc3cccc4cccc(c34)N2)c1`, 77.5% (active).
Under `c1ccc(-c2nnc3n2NC(c2ccc4c(c2)OCO4)S3)cc1` (configuration not stated) stands 43.8% (active); under `Cc1[nH]n(C(N)=S)c(=O)c1N=Nc1ccc(Cl)cc1Cl`, 70% (active); under `Cc1cccc(-c2nc(Nc3ccc(O)cc3)c3ccccc3n2)c1`, -19.6% (inactive).
On to `Cc1ccc2nc(Nc3ccccc3)cc(C)c2c1`, for which the inhibition is 43.1% (active).
Under `O=C(Nc1ccc2oc(-c3ccccc3F)nc2c1)c1ccco1` stands 82.7% (active); under `Cc1cc(Nc2ccccc2)n(C(=O)c2ccc(N)cc2)n1`, 55.7% (active).
Under `Cc1ccccc1C(=O)NC(=S)NC1CC1` stands 12.2% (inactive); under `Nc1ccccc1SC(C[N+](=O)[O-])c1ccccc1` (configuration not stated), 89.4% (active); under `Cc1cc2ncn(CCCCOc3ccccc3)c2cc1C`, 27.3% (inactive).
Turning to `COc1ccc(NC(=O)/C(Cl)=C(/Cl)S(=O)Cc2ccc(C)cc2)cn1` (configuration not stated), the inhibition is 27.6% (inactive).
The figure for `O=c1c(-c2ccc3c(c2)OCCO3)c(C(F)(F)F)oc2cc(O)cc(O)c12` is 63.5% (active).
The figure for `Cc1ccc2c(c1)c1ncnc(N3CCc4ccccc4C3)c1n2C` is 45.2% (active); for `CN1C(=O)/C(=N/OC(=O)c2ccccc2Br)c2ccccc21` it is -64.7% (inactive).
Under `Cc1cccc(Nc2nc(-c3ccccc3)cs2)n1` stands 23.9% (inactive); under `CCCc1[nH]nc2c1C(c1ccc(Br)s1)C(C#N)=C(N)O2` (configuration not stated), 73.6% (active); under `CNC(=O)/C(C#N)=C/c1c(F)cccc1Cl`, 71.8% (active).
For `COc1ccc(Oc2cn[nH]c2-c2ccc(OC)cc2O)cc1`, the inhibition is 59.6% (active).
As to `C/C(=N/NC(=O)c1cc(Cl)ccc1O)C12CC3CC(CC(C3)C1)C2`, the inhibition is 59.9% (active).
Take `N/C(Cc1ccc([N+](=O)[O-])cc1)=N\OC(=O)COc1ccc2ccccc2c1`: the inhibition is 72.3% (active).
The figure for `CCc1ccccc1NC(=O)CN(c1ccc(OC)cc1OC)S(=O)(=O)c1ccccc1[N+](=O)[O-]` is 32.9% (inactive).

For the origin of these results see PubChem BioAssay AID463218 (Sanford-Burnham Center for Chemical Genomics, 2010).
